Records with an inconclusive call do not appear. Unmarked numbers belong to inactive results. The source made the active and inactive calls. Calls come from the whole dose curve; as a rule, active = well fitted cell-killing curve with a large enough effect; inconclusive = small, poorly fitted or top-dose-only effect, or effect the other way; inactive = no such curve, though single readings can be large or run the other way.
% is set by controls: 0 for no effect and ±100 for the full control effect; potency is the fitted concentration of half-maximal effect.

In the experiment the test system is PA-1. Kind of experiment: Confirmatory qHTS for gynecologic anti-cancer compounds from libraries of approved drugs and bioactive compounds. Note: nearly all actives have a fitted effect of over 55% in size. To be noted: gynecologic cancer cell panel viability, ATPlite luminescence, 48 h; series mostly up to 57.6 µM; activity change, negative = viability loss: at the top concentration. The method, boiled down: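 ATPlite luminescence read-out of cell viability; IC50 from 11-point 1:3 titrations, 57.5 uM to 0.977 nM, 48 h compound exposure at 37 C, 5% CO2. Cells seeded at 1,000/well 16 h before dosing.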
In general terms: In qHTS, concentration-response curves come from the screen itself.
With `Cc1cc(Nc2cc(N3CCN(C)CC3)nc(Sc3ccc(NC(=O)C4CC4)cc3)n2)n[nH]1`, the Potency was 2.17 µM (active). Still for that read-out and setting: the same measure for `O=C(Nc1cn[nH]c1-c1nc2ccc(CN3CCOCC3)cc2[nH]1)NC1CC1`: 3.85 µM (active). Same read-out and setting: under `COc1cccc2c1C(=O)c1c(O)c3c(c(O)c1C2=O)C[C@@](O)(C(=O)CO)C[C@@H]3O[C@H]1C[C@H](N)[C@H](O[C@@H]2CCCCO2)[C@H](C)O1` stands 0.685 µM (active); under `N=C(N)c1ccc(OCCCCCOc2ccc(C(=N)N)cc2)cc1`, 4.32 µM (active); under `CC(C)Oc1ccc(C(=O)NC(CNC(=O)CN(C)C)Cc2ccc(-c3cn4cccc(C(C)O)c4n3)cc2)cc1Cl` (stereo not drawn), 0.243 µM (active). For the molecule `Nc1ccccc1NC(=O)c1ccc(CNc2nccc(-c3cccnc3)n2)cc1`, the Potency is 1.09 µM (active). As to `COc1cc2c(c(OC)c1OC)-c1ccc(OC)c(=O)cc1[C@@H](NC(C)=O)CC2`, the Potency was 0.126 µM (active).

In the case of `CN[C@@H](C)C(=O)N[C@H]1CN(C(=O)CC(C)C)CC[C@H]2CC[C@@H](C(=O)NC(c3ccccc3)c3ccccc3)N2C1=O`, the “activity change, negative = viability loss” value is -1.71%. Turning to `CN(C)c1ccc2nc3ccc(=[N+](C)C)cc-3sc2c1`, the Potency was 21.7 µM (active). On the same count and under the same terms, under `CCS(=O)(=O)N1CCN(c2ccc(Nc3ncc(C(N)=O)c(NC4CC4)n3)cc2)CC1` stands 3.85 µM (active); under `Nc1ccccc1NC(=O)c1ccc(CNC(=O)OCc2cccnc2)cc1`, 1.53 µM (active). Still for that read-out and setting: the same measure for `CC(C)Oc1ccc2c(=O)c(-c3ccccc3)coc2c1`: 17.2 µM (active). Same read-out and setting: under `CCN(CC)CCCC(C)Nc1c2ccc(Cl)cc2nc2ccc(OC)cc12` (stereo not drawn) stands 27.3 µM (active).

For the origin of these results see PubChem BioAssay AID1345085 (National Center for Advancing Translational Sciences (NCATS), 2018).
